Bioassay records as filed in PubChem.
hiPSC survival: enhancers of single-cell hiPSC survival, primary screen, ATPlite luminescence; 360,000 compounds, 0.044% hits; survival enhancement, % at 20 µM; AID 602274, 2012; 100% = ROCK inhibitor wells, 0% = DMSO; in the data active means survival enhancement above about 18%;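 further: cells exposed to compounds for 16 hours before the ATP read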
MIN6 prolif-1: inducers of MIN6 beta-cell proliferation, primary screen, ATP luminescence, uHTS. AID 2380, 2010. 330,000 compounds, 0.29% hits. proliferation, % at 10 µM. MIN6 cells proliferation, ATPlite luminescence, 48 h; cells starved in 0.2% serum; 100% = growth in 10% serum;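 active means compounds whose signal lies at least 3.5 SD above the mean of all wells on their plate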;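 further: 0% = DMSO-treated cells in low-serum medium and 100% = 10% serum control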
H9c2 TAG inh: inhibitors of triacylglycerol accumulation, primary screen, cell-based, uHTS, fluorescence, H9c2; 230,000 compounds, 0.66% hits; inhibition, % at 12.5 µM; H9c2 cells, Nile Red lipid (TAG) fluorescence; cells loaded with 200 µM oleic acid; AID 651582, 2012;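 active means pattern-corrected inhibition of lipid staining of at least 50% with the nuclear-stain viability signal not falling by more than 50%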;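 further: 0% = DMSO wells and 100% = triacsin C control wells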
MIN6 prolif-2: inducers of beta-cell proliferation in MIN6, confirmation, MIN6 cells, mouse; shares compounds with MIN6 prolif-1; ATPlite luminescence, 48 h; cells kept in 0.2% serum; scaled between 0.2% and 10% serum; proliferation increase, % at 50 µM; 920 tested, under 10 active; AID 463095, 2010;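 active means proliferation increase above 40% at any of the four tested concentrations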
The depositor's hits bear a star. In the library only some 0.71% were active in any assay of this set; here they are far more common.

Screening CCc1noc(C)c1C(=O)N1CCN(S(=O)(=O)c2c(C)c(C)cc(C)c2C)CC1 returned hiPSC survival -0.3, MIN6 prolif-1 14.0*, H9c2 TAG inh -5.8 and MIN6 prolif-2 -1.7.
`Cn1c(=O)c2cc(NC(=O)NCc3ccc(F)cc3)ccc2n1C` gave hiPSC survival -2.7 and H9c2 TAG inh -10.1.
Screening CC(=O)Oc1ccccc1Cn1c(C)c(C(=O)NCCC#N)sc1=O returned hiPSC survival -0.8 and H9c2 TAG inh 2.8.
Screening COCCNC(=O)C1(C)CCN(C(=O)c2ccc(SC(F)(F)F)cc2)C1 (stereo unspecified) returned hiPSC survival -1.4 and H9c2 TAG inh -0.6.
`S=c1[nH]nc(-c2ccc3ccccc3n2)n1-c1cc(Cl)cc(Cl)c1` gave hiPSC survival -2.3 and MIN6 prolif-1 -4.7.
CN(C)CCNC(=O)c1ccc(-c2cnn(C)c2)c2ccoc12 was read as hiPSC survival 1.1 and H9c2 TAG inh 9.7.
Cc1cccc(N2C(=S)NC3c4cc(Cl)ccc4OC2(C)C3C(=O)N(C)C)c1 (stereo unspecified) was read as hiPSC survival -0.3, MIN6 prolif-1 6.7 and H9c2 TAG inh 11.1.
Screening CCCCN1C(=O)C(CC(=O)NC2CC2)CC(C(=O)N2CCOCC2)=C1C (stereo unspecified) returned hiPSC survival 8.2 and H9c2 TAG inh 10.7.
Screening S=C1NCCc2ccccc2C1c1ccccc1 (stereo unspecified) returned hiPSC survival -2.8, MIN6 prolif-1 0.6 and H9c2 TAG inh -4.9.
For O=C(CNC(=O)N1CC(=O)Nc2ccccc21)Nc1ccc(Cl)cc1Cl the results were hiPSC survival 4.4 and H9c2 TAG inh -13.0.
Screening Fc1cccc(Cc2c(-c3ccco3)nc3c4ccccc4ccn23)c1 returned hiPSC survival -1.5.
`COc1cc2c(cc1OC)CN(C(=O)c1sccc1C)CC2` gave hiPSC survival -0.1, MIN6 prolif-1 5.1*, H9c2 TAG inh 7.2 and MIN6 prolif-2 -0.3.
Cc1onc(-c2ccccc2)c1C(O)c1ccc(F)cc1 (stereo unspecified) was read as hiPSC survival 0.7, MIN6 prolif-1 10.3* and MIN6 prolif-2 -1.6.
For CCOC(=O)C(=CNc1ccccc1N1CCOCC1)C(=O)OCC the results were hiPSC survival -0.8, MIN6 prolif-1 6.0*, H9c2 TAG inh 9.5 and MIN6 prolif-2 3.5.
Screening COc1ccc(-c2csc(NC(=S)NC(=O)/C=C/c3ccco3)n2)cc1OC returned hiPSC survival -1.2.
`COCCCN1C(=O)C(CC(=O)NCc2ccco2)CC(C(=O)N(C(C)C)C(C)C)=C1C` (stereo unspecified) gave hiPSC survival 0.1.
For CN(C)c1nc(Cl)nc2c1nc(Cl)n2C1CCCCO1 (stereo unspecified) the results were hiPSC survival -1.8 and H9c2 TAG inh -2.1.
`Nc1ccc(Cc2ccccn2)cc1` gave hiPSC survival 3.3, MIN6 prolif-1 -2.3 and H9c2 TAG inh 2.5.
CCN(CC)S(=O)(=O)c1cc(C(=O)Nc2cc(Cl)ccc2N2CCN(C)CC2)ccc1Cl was read as hiPSC survival -1.9 and MIN6 prolif-1 -6.2.
`COCCn1c(-c2ccc3ccccc3c2)nc2c1c(=O)[nH]c(=O)n2CC(C)C` gave hiPSC survival -0.3, MIN6 prolif-1 9.0* and MIN6 prolif-2 -5.9.
CCC(C)(C(=O)NC1CCCC1)N(Cc1cccs1)C(=O)Cc1cccs1 (stereo unspecified) was read as hiPSC survival -1.7, MIN6 prolif-1 0.0 and H9c2 TAG inh 11.0.
`Cc1nn(-c2ccccc2)c(C)c1C(=O)N1CCN(S(=O)(=O)c2ccccc2)CC1` gave hiPSC survival -2.0, MIN6 prolif-1 11.5*, H9c2 TAG inh 3.1 and MIN6 prolif-2 -0.8.
Screening C=CCN1C(=O)/C(=C2/Sc3ccccc3N2C)SC1=Nc1c(C)n[nH]c1C returned hiPSC survival -0.1 and MIN6 prolif-1 1.5.
C1CCC(c2nn3c(-c4n[nH]c5c4CCC5)nnc3s2)CC1 was read as hiPSC survival 0.4, MIN6 prolif-1 -1.2 and H9c2 TAG inh 12.2.
`COc1ccc(-c2c(C#Cc3ccsc3)c3cc(-c4ccc(OC)nc4)ccc3n2C)cc1` gave hiPSC survival -2.0, MIN6 prolif-1 -3.5 and H9c2 TAG inh 29.1.
